Data from PubChem BioAssay (Tox21).
Records with an inconclusive call do not appear. Active and inactive are the calls of the source. Unless noted, calls come from the whole dose curve; as a rule, active = well fitted curve in the direction sought with a large enough effect in the repeat runs; inconclusive = weak or mixed curves; inactive = no such curve, though single readings can be large; an effect the other way counts as inactive or inconclusive.

Tests used:
[1] = qHTS assay to identify small molecule antagonists of the thyroid receptor (TR) signaling pathway - cell viability counter screen (AID 743064); note: nearly all actives have a fitted effect of over 50% in size
Outline: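 In-well cytotoxicity read by CellTiter-Fluor (30 min, 37 C) following 23.5 h exposure of GH3 cells bearing a TRE-luciferase sensor. Compounds were added alongside 1 nM (final) T3 to drive TR transactivation.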

[2] = qHTS assay to identify small molecule antagonists of the thyroid receptor (TR) signaling pathway (AID 743065); note: nearly all actives have a fitted effect of over 55% in size
Outline: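 GH3.TRE-Luc rat pituitary cells carrying two TR response elements driving luciferase were plated for 4 h, given compound plus 1 nM T3 (final), and incubated 23.5 h at 37 C. ONE-Glo luminescence measured reporter inhibition; CellTiter-Fluor fluorescence tracked cytotoxicity.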

[3] = system: thyroid hormone receptor (rat, GH3 cells); assay: qHTS assay to identify small molecule agonists of the thyroid receptor (TR) signaling pathway (AID 743066; calls by dose curve)
[4] = qHTS assay to identify small molecule antagonists of the estrogen receptor alpha (ER-alpha) signaling pathway - cell viability counter screen (AID 743074; calls by dose curve;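 note: HEK293 cells carrying ER-alpha-UAS-bla reporter stimulated with 17beta-estradiol; nearly all actives have a fitted effect of over 45% in size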)
[5] = qHTS assay to identify small molecule antagonists of the estrogen receptor alpha (ER-alpha) signaling pathway using the BG1 cell line - cell viability counter screen (AID 743081);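 note: compound given together with 17beta-estradiol as the ER stimulus; nearly all actives have a fitted effect of over 45% in size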
[6] = target: Aromatase (Homo sapiens) (UniProt P11511); assay: qHTS assay to identify aromatase inhibitors (AID 743083); note: nearly all actives have a fitted effect of over 55% in size
[7] = target: Estrogen receptor (Homo sapiens) (UniProt P03372); assay: qHTS assay to identify small molecule antagonists of the estrogen receptor alpha (ER-alpha) signaling pathway (AID 743069; active = well fitted curve in the direction sought with a large enough effect in the signal ratio in the repeat runs, not every such curve was filed as active; the % refers to the signal ratio)
Outline: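 A 17beta-estradiol challenge was applied right after compound transfer to ER-alpha-UAS-bla HEK293 cells previously kept in charcoal-stripped serum. Plates stood 18 hr at 37C and 5% CO2; fluorescence was read following 2 hr FRET substrate loading at room temperature.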

[8] = target: Estrogen receptor (Homo sapiens) (UniProt P03372); assay: qHTS assay to identify small molecule agonists of the estrogen receptor alpha (ER-alpha) signaling pathway (AID 743075; calls by dose curve;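 note: HEK293 GripTite cells with ER-alpha and UAS-driven beta-lactamase reporter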)
[9] = target: Estrogen receptor (Homo sapiens) (UniProt P03372); assay: qHTS assay to identify small molecule agonists of the estrogen receptor alpha (ER-alpha) signaling pathway using the BG1 cell line (AID 743079); settings: BG1Luc4E2 cells, ERE-luciferase agonist, 22 h; at 70.3 µM (top of the series); note: nearly all actives have a fitted effect of over 20% in size
[10] = qHTS assay to identify small molecule antagonists of the estrogen receptor alpha (ER-alpha) signaling pathway using the BG1 cell line (AID 743080; calls by dose curve;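 note: BG1 cells stimulated with 17beta-estradiol alongside compound; nearly all actives have a fitted effect of over 25% in size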)
Outline: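 BG1-Luc-4E2 cells (endogenous full-length ER-alpha, 4xERE luciferase) hormone-starved 5 days in charcoal-stripped FBS, plated 4,000/well for 24 h, then compound plus 17beta-estradiol for 21.5 h at 37 C; ONE-Glo luminescence read.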
% is set by controls: 0 for no effect and ±100 for the full control effect.

Sequence of Aromatase (Homo sapiens) (P11511 whole entry, looked up): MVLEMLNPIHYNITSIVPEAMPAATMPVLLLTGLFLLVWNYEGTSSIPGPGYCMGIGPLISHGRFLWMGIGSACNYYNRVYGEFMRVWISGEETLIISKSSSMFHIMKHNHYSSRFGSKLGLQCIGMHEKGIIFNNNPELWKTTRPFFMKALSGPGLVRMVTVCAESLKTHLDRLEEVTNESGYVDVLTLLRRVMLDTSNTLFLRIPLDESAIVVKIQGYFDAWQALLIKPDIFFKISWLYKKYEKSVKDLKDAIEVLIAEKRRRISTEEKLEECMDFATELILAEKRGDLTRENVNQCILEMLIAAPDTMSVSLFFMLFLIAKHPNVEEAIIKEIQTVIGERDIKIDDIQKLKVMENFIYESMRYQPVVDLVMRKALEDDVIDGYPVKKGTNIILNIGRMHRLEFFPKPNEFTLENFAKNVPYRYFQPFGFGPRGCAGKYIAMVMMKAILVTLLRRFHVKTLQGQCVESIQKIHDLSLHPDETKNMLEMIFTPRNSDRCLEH
Sequence of Estrogen receptor (Homo sapiens) (P03372 whole entry, looked up): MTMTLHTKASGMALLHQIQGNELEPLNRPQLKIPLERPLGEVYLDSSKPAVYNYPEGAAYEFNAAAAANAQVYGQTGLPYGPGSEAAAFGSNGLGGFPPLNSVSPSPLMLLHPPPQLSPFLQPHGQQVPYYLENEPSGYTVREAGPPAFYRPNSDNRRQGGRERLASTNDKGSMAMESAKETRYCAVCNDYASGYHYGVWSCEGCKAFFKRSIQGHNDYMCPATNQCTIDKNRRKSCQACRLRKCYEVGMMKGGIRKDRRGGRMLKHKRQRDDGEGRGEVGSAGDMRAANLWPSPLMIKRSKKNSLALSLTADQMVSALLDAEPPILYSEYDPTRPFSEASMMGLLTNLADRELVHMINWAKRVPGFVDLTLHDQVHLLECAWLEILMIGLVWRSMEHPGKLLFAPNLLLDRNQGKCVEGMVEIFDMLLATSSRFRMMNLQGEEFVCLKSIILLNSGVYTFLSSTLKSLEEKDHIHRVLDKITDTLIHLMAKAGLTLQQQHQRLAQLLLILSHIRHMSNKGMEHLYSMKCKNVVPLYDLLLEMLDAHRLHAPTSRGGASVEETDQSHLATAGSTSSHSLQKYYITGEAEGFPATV

CNC(=O)Oc1cc(C)c(N(C)C)c(C)c1
inactive: Potency [1] | Potency [2] | Potency [3] | Potency [4] | Potency [5] | Potency [6]

CN1COCN(Cc2cnc(Cl)s2)/C1=N\[N+](=O)[O-]
inactive: Potency [1] | Potency [2] | Potency [3] | Potency [5] | Potency [6]

N#CC(Br)(Br)C(N)=O
inactive: Potency [1] | Potency [2] | Potency [4] | Potency [5]

C=CC(=O)OCCN(C)C
inactive: Potency [1] | Potency [2] | Potency [3] | Potency [4] | Potency [5] | Potency [6]

O=C(O)C(Cl)Br (configuration not stated)
inactive: Potency [1] | Potency [2] | Potency [3] | Potency [4] | Potency [5] | Potency [6]

CC(C)N(Cc1ccccc1)C(=O)C(C)(C)C
inactive: Potency [1] | Potency [2] | Potency [3] | Potency [4] | Potency [5] | Potency [6]

CCCOc1nn(C(=O)NS(=O)(=O)c2ccccc2C(=O)OC)c(=O)n1C
inactive: Potency [1] | Potency [2] | Potency [3] | Potency [5] | Potency [6]

CC(C)(C)NC[C@H](O)c1ccc(O)cc1Cl
inactive: Potency [1] | Potency [2] | Potency [3] | Potency [4] | Potency [5] | Potency [6]

O=c1[nH]c2ccccc2o1
inactive: Potency [1] | Potency [2] | Potency [3] | Potency [4] | Potency [5] | Potency [6]

CC(=O)OCC1=C(C(=O)O)N2C(=O)[C@@H](N)[C@H]2SC1
inactive: Potency [1] | Potency [2] | Potency [3] | Potency [4] | Potency [5] | Potency [6]

[P]#[In]
inactive: Potency [1] | Potency [2] | Potency [3] | Potency [4] | Potency [5] | Potency [6]

CON(C)C(=O)Nc1ccc(Br)cc1
inactive: Potency [1] | Potency [2] | Potency [3] | Potency [4] | Potency [5] | Potency [6]

CCOC(=O)c1ncn2c1CN(C)C(=O)c1c(I)cccc1-2
inactive: Potency [1] | Potency [3] | Potency [7] | Potency [4] | Potency [8] | activation [9] -3.09% | Potency [10] | Potency [5] | Potency [6]

CCN[C@@H](C)Cc1cccc(C(F)(F)F)c1
inactive: Potency [1] | Potency [3] | Potency [7] | Potency [4] | Potency [8] | activation [9] -18% | Potency [10] | Potency [5] | Potency [6]

C[C@@H](N)[C@@H](O)c1ccccc1
inactive: Potency [1] | Potency [2] | Potency [3] | Potency [4] | Potency [5] | Potency [6]

ClCCCCl
inactive: Potency [1] | Potency [2] | Potency [3] | Potency [4] | Potency [5] | Potency [6]

CCCC(C)C1(CC)C(=O)N=C(S)NC1=O (configuration not stated)
inactive: Potency [1] | Potency [2] | Potency [3] | Potency [4] | Potency [5] | Potency [6]

C=CCc1cc(OC)c2c(c1)OCO2
inactive: Potency [1] | Potency [2] | Potency [3] | Potency [5] | Potency [6]

CCOC(=O)C(SP(=S)(OC)OC)c1ccccc1 (configuration not stated)
inactive: Potency [1] | Potency [2] | Potency [3] | Potency [4] | Potency [5] | Potency [6]

O=S1(=O)OCCO1
inactive: Potency [1] | Potency [2] | Potency [3] | Potency [4] | Potency [5] | Potency [6]

Cl/C=C/CCl
inactive: Potency [1] | Potency [2] | Potency [3] | Potency [4] | Potency [5] | Potency [6]
